# According to the supplement of paper PMC11732987, “Enantioselective OTUD7B fragment discovery through chemoproteomics screening and high-throughput optimisation” (Communications Chemistry, 2025):
# A number with no mark means an inactive call.
# Experiments:
# Assay in all cases: log2 ratio of Biotin-Ahx-Ub-VS probe labelling (fragment/DMSO); higher = less target engagement (more negative = stronger competition), active = hit call of the paper (q ≤ 0.05, log2 ratio ≤ -1)
# Settings in all cases: compound concentration: 200 uM; treatment time: 3 h
# [1] = target: T1, USP19 (UniProt O94966)
# T1 sequence (whole entry): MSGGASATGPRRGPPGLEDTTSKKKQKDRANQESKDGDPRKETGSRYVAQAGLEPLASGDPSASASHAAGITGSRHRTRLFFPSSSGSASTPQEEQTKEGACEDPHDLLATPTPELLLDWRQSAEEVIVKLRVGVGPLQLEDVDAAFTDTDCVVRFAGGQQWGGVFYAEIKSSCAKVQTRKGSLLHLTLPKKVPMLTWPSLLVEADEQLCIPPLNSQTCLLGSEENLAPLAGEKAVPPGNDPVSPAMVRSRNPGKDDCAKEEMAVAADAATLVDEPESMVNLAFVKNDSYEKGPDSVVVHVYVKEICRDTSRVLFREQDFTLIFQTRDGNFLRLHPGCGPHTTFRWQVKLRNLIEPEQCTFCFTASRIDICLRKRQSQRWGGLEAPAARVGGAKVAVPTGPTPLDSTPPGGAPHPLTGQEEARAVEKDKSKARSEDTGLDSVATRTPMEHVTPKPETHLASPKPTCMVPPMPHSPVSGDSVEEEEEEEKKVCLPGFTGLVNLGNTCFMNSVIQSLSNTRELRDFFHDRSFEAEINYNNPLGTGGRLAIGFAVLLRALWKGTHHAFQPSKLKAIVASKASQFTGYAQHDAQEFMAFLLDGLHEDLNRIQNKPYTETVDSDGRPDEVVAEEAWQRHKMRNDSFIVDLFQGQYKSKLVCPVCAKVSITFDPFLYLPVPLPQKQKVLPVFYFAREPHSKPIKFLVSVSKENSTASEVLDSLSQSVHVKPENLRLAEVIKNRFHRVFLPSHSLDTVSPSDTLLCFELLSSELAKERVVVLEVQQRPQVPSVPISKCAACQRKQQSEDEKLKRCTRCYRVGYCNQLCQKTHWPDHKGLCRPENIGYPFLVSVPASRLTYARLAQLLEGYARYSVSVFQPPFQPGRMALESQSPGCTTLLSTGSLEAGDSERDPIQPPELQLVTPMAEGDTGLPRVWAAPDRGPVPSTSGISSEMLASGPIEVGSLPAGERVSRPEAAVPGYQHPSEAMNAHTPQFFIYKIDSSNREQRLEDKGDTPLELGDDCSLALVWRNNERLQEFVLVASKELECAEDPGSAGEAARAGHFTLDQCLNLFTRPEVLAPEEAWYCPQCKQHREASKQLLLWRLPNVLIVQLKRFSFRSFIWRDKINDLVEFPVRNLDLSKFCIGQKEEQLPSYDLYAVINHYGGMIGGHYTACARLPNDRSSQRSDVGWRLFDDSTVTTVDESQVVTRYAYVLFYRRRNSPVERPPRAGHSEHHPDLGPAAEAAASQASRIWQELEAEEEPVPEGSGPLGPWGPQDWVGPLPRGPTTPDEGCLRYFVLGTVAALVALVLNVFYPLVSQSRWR
# In short: (§1)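 In triplicate, 495 µg of HEK293T lysate per sample was incubated with fragment at 200 µM or vehicle for 3 h. Biotin-Ahx-Ub-VS was then added to 0.5 µM final for 1 h, and labelled DUBs were captured with NeutrAvidin, digested with LysC and trypsin, and measured by diaPASEF LC-MS/MS. Data are average log2 fragment/vehicle ratios by unpaired t-test from global-median-normalised Spectronaut label-free quantities, restricted to proteins with ≥2 unique peptides.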
# [2] = target: T2, USP22 (UniProt Q9UPT9)
# T2 sequence (whole entry): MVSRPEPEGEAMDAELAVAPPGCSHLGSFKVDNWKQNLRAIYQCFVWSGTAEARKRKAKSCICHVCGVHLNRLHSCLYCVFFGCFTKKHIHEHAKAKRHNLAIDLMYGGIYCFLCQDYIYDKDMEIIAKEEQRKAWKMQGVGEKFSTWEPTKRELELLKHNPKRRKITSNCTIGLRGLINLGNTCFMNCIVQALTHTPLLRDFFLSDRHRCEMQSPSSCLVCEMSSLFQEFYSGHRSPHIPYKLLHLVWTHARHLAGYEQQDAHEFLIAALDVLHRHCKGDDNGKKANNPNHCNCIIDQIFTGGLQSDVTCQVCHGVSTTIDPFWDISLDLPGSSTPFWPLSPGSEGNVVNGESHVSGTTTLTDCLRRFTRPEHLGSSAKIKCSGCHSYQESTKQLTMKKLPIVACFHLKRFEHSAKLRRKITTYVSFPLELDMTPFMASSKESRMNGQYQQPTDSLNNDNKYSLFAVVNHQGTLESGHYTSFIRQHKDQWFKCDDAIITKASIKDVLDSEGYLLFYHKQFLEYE
# In short: as §1
# [3] = target: USP24 (UniProt Q9UPU5)
# Sequence of USP24 (Q9UPU5 whole entry): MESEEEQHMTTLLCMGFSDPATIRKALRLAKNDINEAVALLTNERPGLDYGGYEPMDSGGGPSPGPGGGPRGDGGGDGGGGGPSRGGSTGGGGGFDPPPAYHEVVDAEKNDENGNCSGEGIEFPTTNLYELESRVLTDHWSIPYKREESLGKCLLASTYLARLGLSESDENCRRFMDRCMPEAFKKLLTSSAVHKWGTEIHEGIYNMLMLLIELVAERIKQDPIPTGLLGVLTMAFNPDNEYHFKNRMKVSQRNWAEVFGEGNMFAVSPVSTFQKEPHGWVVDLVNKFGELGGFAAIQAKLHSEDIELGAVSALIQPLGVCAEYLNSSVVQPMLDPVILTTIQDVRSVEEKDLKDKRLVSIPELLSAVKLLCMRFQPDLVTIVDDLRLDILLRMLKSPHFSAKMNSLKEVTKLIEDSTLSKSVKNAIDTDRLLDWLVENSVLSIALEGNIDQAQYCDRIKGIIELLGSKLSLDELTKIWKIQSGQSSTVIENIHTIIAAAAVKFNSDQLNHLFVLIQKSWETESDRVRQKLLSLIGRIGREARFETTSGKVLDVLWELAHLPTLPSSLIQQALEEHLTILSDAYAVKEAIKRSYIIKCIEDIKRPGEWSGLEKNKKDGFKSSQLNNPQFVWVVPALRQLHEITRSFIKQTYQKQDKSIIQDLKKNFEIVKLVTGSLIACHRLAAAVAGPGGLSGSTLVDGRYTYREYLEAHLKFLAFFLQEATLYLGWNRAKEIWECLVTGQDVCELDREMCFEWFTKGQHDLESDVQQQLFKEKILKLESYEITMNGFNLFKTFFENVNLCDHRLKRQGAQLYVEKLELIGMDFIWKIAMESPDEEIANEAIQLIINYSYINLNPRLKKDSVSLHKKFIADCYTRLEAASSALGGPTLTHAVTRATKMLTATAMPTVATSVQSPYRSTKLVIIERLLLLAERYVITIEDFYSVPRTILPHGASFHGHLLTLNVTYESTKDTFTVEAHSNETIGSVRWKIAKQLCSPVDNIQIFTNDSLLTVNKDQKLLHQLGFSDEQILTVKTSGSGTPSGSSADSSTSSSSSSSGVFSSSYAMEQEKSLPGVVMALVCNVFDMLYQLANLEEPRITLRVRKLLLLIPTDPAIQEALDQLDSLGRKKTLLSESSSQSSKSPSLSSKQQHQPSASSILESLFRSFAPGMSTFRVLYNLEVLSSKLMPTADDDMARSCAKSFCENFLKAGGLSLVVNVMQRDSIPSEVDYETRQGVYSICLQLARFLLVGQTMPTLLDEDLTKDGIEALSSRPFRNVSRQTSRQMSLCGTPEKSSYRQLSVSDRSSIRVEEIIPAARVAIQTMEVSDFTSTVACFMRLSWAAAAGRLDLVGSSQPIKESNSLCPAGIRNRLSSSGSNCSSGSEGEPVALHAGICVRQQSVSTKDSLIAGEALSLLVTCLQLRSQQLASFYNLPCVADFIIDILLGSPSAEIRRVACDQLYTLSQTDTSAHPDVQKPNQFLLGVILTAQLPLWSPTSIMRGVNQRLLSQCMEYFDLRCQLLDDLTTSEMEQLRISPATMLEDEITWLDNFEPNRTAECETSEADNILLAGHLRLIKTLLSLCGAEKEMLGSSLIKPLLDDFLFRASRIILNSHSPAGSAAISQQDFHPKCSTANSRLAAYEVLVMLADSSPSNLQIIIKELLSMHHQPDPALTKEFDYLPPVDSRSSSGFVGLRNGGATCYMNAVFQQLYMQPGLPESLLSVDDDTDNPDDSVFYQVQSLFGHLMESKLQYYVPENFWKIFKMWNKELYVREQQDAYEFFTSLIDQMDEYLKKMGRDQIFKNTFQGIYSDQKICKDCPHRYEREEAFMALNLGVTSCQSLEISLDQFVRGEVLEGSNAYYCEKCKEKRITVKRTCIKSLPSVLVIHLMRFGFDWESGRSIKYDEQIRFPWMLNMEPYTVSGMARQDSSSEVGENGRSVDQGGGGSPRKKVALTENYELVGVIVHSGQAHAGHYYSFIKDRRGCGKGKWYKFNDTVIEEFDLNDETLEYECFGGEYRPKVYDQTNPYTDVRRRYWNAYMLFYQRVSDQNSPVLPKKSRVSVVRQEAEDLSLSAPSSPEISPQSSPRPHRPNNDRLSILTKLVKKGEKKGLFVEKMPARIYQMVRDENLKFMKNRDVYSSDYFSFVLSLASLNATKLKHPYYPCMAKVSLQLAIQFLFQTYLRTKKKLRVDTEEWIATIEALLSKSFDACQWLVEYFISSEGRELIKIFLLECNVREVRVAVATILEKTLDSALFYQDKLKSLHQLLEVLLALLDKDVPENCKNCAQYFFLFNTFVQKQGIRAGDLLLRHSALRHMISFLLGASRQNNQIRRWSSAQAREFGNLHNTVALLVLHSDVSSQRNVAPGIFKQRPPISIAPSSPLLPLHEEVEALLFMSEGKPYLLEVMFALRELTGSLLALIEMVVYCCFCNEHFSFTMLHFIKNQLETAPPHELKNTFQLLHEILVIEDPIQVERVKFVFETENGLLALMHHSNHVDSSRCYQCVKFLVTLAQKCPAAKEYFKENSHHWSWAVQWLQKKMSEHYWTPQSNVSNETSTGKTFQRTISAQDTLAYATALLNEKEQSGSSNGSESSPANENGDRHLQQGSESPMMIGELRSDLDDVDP
# In short: as §1
# [4] = target: T3, USP25 (UniProt Q9UHP3)
# T3 sequence (whole entry): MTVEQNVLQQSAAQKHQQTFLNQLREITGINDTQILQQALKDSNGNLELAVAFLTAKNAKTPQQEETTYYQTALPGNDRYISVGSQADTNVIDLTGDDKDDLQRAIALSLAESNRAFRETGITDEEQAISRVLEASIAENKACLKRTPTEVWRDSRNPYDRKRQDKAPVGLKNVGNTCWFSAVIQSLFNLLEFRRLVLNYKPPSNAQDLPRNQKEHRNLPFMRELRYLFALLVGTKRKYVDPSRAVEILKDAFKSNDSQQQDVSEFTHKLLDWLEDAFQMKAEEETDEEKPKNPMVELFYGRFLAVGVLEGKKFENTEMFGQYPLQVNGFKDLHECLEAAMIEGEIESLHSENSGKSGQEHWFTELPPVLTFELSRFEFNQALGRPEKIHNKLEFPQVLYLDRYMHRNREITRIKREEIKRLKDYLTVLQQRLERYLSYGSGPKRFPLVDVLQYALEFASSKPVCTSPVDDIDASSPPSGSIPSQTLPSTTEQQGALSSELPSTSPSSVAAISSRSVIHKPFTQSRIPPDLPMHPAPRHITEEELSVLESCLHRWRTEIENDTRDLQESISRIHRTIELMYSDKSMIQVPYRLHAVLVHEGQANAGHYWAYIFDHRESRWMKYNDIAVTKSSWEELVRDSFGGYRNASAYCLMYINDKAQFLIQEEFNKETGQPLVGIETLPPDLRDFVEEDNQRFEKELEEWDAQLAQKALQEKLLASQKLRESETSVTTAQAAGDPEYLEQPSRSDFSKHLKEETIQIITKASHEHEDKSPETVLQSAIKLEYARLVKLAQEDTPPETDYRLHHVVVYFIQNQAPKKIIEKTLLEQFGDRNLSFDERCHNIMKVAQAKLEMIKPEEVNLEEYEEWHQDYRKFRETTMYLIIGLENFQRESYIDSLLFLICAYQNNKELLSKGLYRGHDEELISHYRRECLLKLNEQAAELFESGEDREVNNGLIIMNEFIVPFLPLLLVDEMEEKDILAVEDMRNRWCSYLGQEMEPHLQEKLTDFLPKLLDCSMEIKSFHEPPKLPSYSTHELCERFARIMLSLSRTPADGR
# In short: as §1
# [5] = target: T4, USP28 (UniProt Q96RU2)
# T4 sequence (whole entry): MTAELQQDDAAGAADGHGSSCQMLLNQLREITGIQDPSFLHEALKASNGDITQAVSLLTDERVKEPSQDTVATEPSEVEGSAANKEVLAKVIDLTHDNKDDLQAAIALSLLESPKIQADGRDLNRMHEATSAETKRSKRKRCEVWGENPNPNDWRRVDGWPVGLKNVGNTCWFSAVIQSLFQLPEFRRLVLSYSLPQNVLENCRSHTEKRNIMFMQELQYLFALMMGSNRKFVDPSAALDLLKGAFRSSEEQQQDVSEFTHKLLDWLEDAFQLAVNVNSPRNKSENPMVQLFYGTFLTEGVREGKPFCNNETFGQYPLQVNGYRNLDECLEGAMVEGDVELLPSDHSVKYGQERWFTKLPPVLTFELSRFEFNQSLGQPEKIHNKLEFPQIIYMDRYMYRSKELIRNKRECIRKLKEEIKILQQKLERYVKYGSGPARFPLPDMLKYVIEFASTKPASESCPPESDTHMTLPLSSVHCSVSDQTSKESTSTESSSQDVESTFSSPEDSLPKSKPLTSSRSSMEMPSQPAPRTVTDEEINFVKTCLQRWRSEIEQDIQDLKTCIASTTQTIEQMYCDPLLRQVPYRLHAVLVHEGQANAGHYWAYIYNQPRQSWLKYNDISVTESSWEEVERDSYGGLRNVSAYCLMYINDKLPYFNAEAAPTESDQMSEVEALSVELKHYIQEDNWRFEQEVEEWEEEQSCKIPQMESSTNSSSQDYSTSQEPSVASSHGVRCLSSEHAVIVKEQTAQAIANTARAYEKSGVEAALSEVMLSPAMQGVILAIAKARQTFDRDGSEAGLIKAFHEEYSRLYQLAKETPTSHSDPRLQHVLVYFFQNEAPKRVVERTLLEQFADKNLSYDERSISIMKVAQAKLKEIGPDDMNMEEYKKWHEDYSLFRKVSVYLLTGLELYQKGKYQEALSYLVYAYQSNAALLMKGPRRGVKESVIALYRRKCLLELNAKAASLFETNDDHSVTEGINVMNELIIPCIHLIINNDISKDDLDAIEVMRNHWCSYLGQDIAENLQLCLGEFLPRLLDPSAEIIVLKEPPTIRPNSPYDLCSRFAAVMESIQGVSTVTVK
# In short: as §1
smiles,measurement,setting,value
O=C(CCl)Nc1ccc2c(c1)OC(F)(F)O2,log2 ratio of Biotin-Ahx-Ub-VS probe labelling,[1],-0.102
same,log2 ratio of Biotin-Ahx-Ub-VS probe labelling,[2],-0.358
same,log2 ratio of Biotin-Ahx-Ub-VS probe labelling,[3],-1.19 (active)
same,log2 ratio of Biotin-Ahx-Ub-VS probe labelling,[4],-0.541
same,log2 ratio of Biotin-Ahx-Ub-VS probe labelling,[5],-1.3 (active)
